Assay results as given in PubChem BioAssay.

Assay: small-molecule microarray binders of probe aWnt5a, primary screen, biochemical, biotinylated probe, 635/667 nm fluorescence (AID 1113);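 also: score merges 667 nm fluorescence intensity with signal-to-noise per printed feature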
Conditions: higher = more signal
For `CCCCCN1CC=CC23O[C@@H]4/C=C\CCC(C)OC(=O)C4[C@H]2C(=O)N(CCCCCO)[C@@H]3C1=O` (some centres not stated), the composite z-score was -0.298. Work on `CC(C)Cc1ccc(CN2CC[C@@H](NS(=O)(=O)c3ccccc3)C2)cc1` yielded a composite z-score of -0.176. `C=CCC(OC(C)=O)[C@@H]1[C@@H](N(Cc2cccc3ccccc23)C(=O)c2ccc(C)cc2)c2cc(OCCCO)ccc2N1C(=O)Cc1ccc(OC)cc1` (some centres not stated) showed a composite z-score of -0.124. `CN1C(=O)C2C=CC(C(O)c3ccccn3)N(Nc3ccccc3)C2C1=O` (configuration not stated) showed a composite z-score of -0.0647. Compound `COc1cccc(C(=O)O[C@H]2CC[C@]3(C)C4=C(CCC3C2(C)C)[C@]2(C)CC[C@H]([C@H](C)CCCC(C)C)[C@@]2(C)CC4)c1` (some centres not stated) has a composite z-score of -0.202. Work on `COc1ccc(C(=O)Nc2cccc(CN3C(=O)[C@@]4(O[C@@H](CCn5cc(CCO)nn5)[C@H]([Si](C)(C)c5ccc(OC)cc5)[C@H]4C)c4ccccc43)c2)cc1` yielded a composite z-score of -0.0403. For `O=C1N(CCS(=O)(=O)c2ccccc2)Cc2ccccc2C[C@]12N=C(c1ccc(OCCCO)cc1)O[C@@H]2c1ccccc1`, the composite z-score was 0.122.
